Among all 340,000 compounds or so, about 6,900 (2%) were called active. The sample holds actives, similar compounds and a random draw of the others, so the mix is not that of the screen. Unmarked numbers belong to inactive results. No stated cut-off is given here; in the data, active means inhibition above about 30%; inactive means below that, where a call was filed.
Molecular target: D(2) dopamine receptor (Homo sapiens) (UniProt P14416)
Assay: HTS Assay for Allosteric Antagonists of the Human D2 Dopamine Receptor: Primary Screen for Antagonists; further: 0% is about no effect
Details: HEK293 TREx D2 cells, calcium flux, dopamine EC80; at 10 µM; active compounds read high
Outline: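 Overnight-induced (tetracycline, 30 C) HEK293 T-REx cells carrying force-coupled D2 receive a no-wash calcium dye, then compound, then EC80 dopamine at 180 s; signals are read kinetically throughout.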

Sequence of D(2) dopamine receptor (Homo sapiens) (P14416 whole entry, looked up): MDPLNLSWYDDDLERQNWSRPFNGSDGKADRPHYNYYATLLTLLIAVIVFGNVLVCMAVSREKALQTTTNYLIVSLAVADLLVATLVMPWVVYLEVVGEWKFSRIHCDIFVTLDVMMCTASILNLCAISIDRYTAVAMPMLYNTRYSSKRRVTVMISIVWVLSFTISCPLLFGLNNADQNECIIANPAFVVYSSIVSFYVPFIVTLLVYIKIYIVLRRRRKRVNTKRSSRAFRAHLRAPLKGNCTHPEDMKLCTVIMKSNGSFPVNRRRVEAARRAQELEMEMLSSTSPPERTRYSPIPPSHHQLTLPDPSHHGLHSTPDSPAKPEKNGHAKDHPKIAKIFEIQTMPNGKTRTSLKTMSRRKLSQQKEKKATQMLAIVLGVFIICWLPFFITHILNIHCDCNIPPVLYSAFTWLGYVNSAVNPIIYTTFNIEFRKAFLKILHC

Row | SMILES | inhibition
1 | O=C(C(c1ccccc1)c1ccccc1)N1CCN(CC(O)COc2ccccc2)CC1 (stereo unspecified) | 19.3%
2 | O=C(NNC(=O)C1CCC1)c1ccccc1 | -2.25%
3 | Cn1c(-c2ccc(C(F)(F)F)cc2)cc2onc(-c3ccccc3)c2c1=O | 8.4%
4 | O=C(CC(c1ccccc1)c1ccccc1)NCC(O)c1ccc([N+](=O)[O-])cc1 (stereo unspecified) | -8.44%
5 | Cc1nnc(SCC(N)=O)n1CC1CCCO1 (stereo unspecified) | 32.8% (active)
6 | CCCCn1c(O)c(N=NC(=O)Cn2c(C(F)(F)F)nc3ccccc32)c2ccccc21 | 16.8%
7 | COc1ccccc1C(=O)NCC(=O)OCC(=O)Nc1nnc(-c2ccccc2)o1 | 1.12%
8 | Cc1ccc(-c2nn(-c3ccccc3)cc2/C=N/NC(=O)c2ccc3c(c2)OCO3)cc1 | 31.8% (active)
9 | COc1ccc(-c2cc(C(=O)NCCCn3ccnc3)no2)cc1 | 3.91%
10 | O=C(C1CCC1)N1CCN(c2ccccc2)CC1 | 1.73%
11 | NC(=O)c1ccc(NC(=O)COC(=O)c2ccc([N+](=O)[O-])cc2)cc1 | -23.5%
12 | O=C(Cn1c(=O)sc2ccccc21)Nc1ccc2c(c1)OCCO2 | -10.2%
13 | CCN(CC(=O)Nc1ccccc1C(F)(F)F)C(=O)CSCc1c(C)noc1C | 1.97%
14 | CC(CCc1ccc(O)cc1)NCc1ccc(Cl)cc1Cl (stereo unspecified) | 57% (active)
15 | COc1cccc(OCc2cc(C(=O)N3CCN(C(=O)c4ccco4)CC3)no2)c1 | -3.13%
16 | Cc1ccc(S(=O)(=O)N(CC(O)CN2CCCCC2)c2cccc([N+](=O)[O-])c2)cc1 (stereo unspecified) | 35.8% (active)
17 | CN1CCN(c2ccc([N+](=O)[O-])c(Sc3nc4ccccc4[nH]3)c2)CC1 | 88.9% (active)
18 | CCn1cc(C(=O)NCc2ccc3c(c2)OCO3)c2cc(OC)c(OC)cc2c1=O | -9.78%
19 | COc1ccc(Cc2nnc(SCC(=O)N(c3ccccc3)C(C)C)n(N)c2=O)cc1 | -8.57%
20 | Cc1ccc(S(=O)(=O)NCCN2CCOCC2)cc1C | -3.48%
21 | COC(=O)Cc1ccc(OCC(=O)NC2CCCC2)cc1 | 0.938%

Row | SMILES | inhibition
22 | COc1ccccc1C(CNC(=O)c1cccc(S(=O)(=O)Nc2ccc(F)cc2)c1)N(C)C (stereo unspecified) | -19.6%
23 | CCc1ccc(S(=O)(=O)Nc2cc3c(cc2N2CCCCC2)n(C)c(=O)c(=O)n3C)cc1 | 4.98%
24 | CC1CCCCN1C(=S)NCc1ccccc1 (stereo unspecified) | 31.9% (active)
25 | CN(C(=O)COC(=O)c1ccc(Br)o1)c1c(N)n(Cc2ccccc2)c(=O)[nH]c1=O | 1.2%
26 | Cc1c(Cl)cccc1NC(=S)NCc1ccc2c(c1)OCO2 | -3.97%
27 | O=S(=O)(c1ccccc1)c1nc(-c2ccccc2)oc1NCCCN1CCOCC1 | 47.7% (active)
28 | CN(CC(=O)NCC(c1ccccc1)N1CCCC1)S(=O)(=O)c1ccc(Cl)cc1 (stereo unspecified) | 11.7%
29 | COCCN1C(=O)c2oc3c(C)cc(C)cc3c(=O)c2C1c1cccc(O)c1 (stereo unspecified) | 8.13%
30 | O=C(NCCc1ccco1)C(=O)NCCC1CCCCN1S(=O)(=O)c1ccccc1 (stereo unspecified) | -16%
31 | CN(CC(=O)Nc1ccc(F)cc1)CC(=O)Nc1ccc(Cl)c(S(=O)(=O)N2CCOCC2)c1 | -2.29%
32 | O=C(NCC(c1cccs1)N1CCOCC1)c1cc(Cl)ccc1[N+](=O)[O-] (stereo unspecified) | 11.5%
33 | CN1C(=O)/C(=C\c2ccc(-c3ccccc3)o2)SC1=S | 16.2%
34 | O=C(COC(=O)CCCSc1nc2ccccc2[nH]1)Nc1ccc(Oc2ccccc2)cc1 | 38.2% (active)
35 | CCC(C)(C)NC(=O)CN(C(=O)C(=O)Nc1ccc2c(c1)OCCO2)C(C)(C)CC | -4.87%
36 | OCCNCCCCOc1ccccc1F | 4.36%
37 | CC(OC(=O)Cc1ccc(F)cc1)C(=O)N1CCc2ccccc21 (stereo unspecified) | -8.93%
38 | CC(=O)N(C)c1ccc(NC(=O)Nc2cccc3ccccc23)cc1 | 11.1%
39 | Nc1c(C(=O)OCC(=O)Nc2ccc(OC(F)F)cc2)[nH]c(=O)[nH]c1=O | 0.0124%
40 | COc1cc(OC)cc(C(=O)NNC(=O)CCOc2ccccc2OC)c1 | 23.6%
41 | COc1ccccc1OCCNC(=O)C(CCSC)NC(=O)COc1ccccc1 (stereo unspecified) | 0.971%
42 | c1ccc2cc(OCCN3CCCC3)ccc2c1 | 6.73%

Row | SMILES | inhibition
43 | S=C(Nc1ccc(Br)cc1)NC1CCN(Cc2ccccc2)CC1 | 109% (active)
44 | CC(C(=O)Nc1ccc(S(=O)(=O)N2CCCC2)cc1)N(C)Cc1ccc(F)cc1 (stereo unspecified) | -65.3%
45 | CSc1ccccc1C(=O)OCC(=O)N1CCN(C(C)=O)CC1 | 0.24%
46 | CC(=O)c1cccc(NC(=O)c2cc(C)nn2-c2ccccc2)c1 | -7.81%
47 | COCCNC(=O)C1CCN(C(=O)C2CC(=O)N(c3ccc(C)cc3)C2)CC1 (stereo unspecified) | 30% (active)
48 | Cc1ccc2cc(CCNC(=O)c3c(-c4ccccc4Cl)noc3C)c(=O)[nH]c2c1 | 34% (active)
49 | N#Cc1ccc(COC(=O)Cn2nnc(-c3ccccc3)n2)cc1 | 32.5% (active)
50 | CC(=O)Nc1ccc(S(=O)(=O)N2CCn3cccc3C2C)cc1 (stereo unspecified) | 2.61%
51 | CC(C)OC(=O)CN1C(=O)C(=O)c2ccccc21 | 2.86%
52 | CSCCC(NC(=O)COc1ccccc1)C(=O)N(C)CC(=O)Nc1ccc(C)cc1 (stereo unspecified) | -24.9%
53 | COc1ccc(N2CC(NS(=O)(=O)c3ccc4ccccc4c3)CC2=O)cc1 (stereo unspecified) | 17.1%
54 | CC(=O)NC12CC3CC(C1)CC(C(=O)N1CCN(S(=O)(=O)c4cccs4)CC1)(C3)C2 | -3.14%
55 | Cc1cc(C)nc(NC(=O)c2cccc([N+](=O)[O-])c2)c1 | 14.3%
56 | CS(=O)(=O)N(CC(=O)N1CCCCCC1)c1cccc(Cl)c1Cl | -0.797%
57 | O=C(O)COc1nsnc1N1CCOCC1 | -6.01%
58 | O=[N+]([O-])c1ccc(O)c(/C=N/Nc2ccccc2[N+](=O)[O-])c1 | 20.9%
59 | C=CCN1C(=O)C(O)(CC(=O)c2ccc(Cl)cc2)c2ccccc21 (stereo unspecified) | 0.63%
60 | CCOC(=O)c1sc(NC(=O)C2CSC3(C)CCC(=O)N23)nc1C (stereo unspecified) | -25.8%
61 | O=C(Nc1cccc(-c2cscn2)c1)C1CCN(Cc2ccsc2)CC1 | 48.1% (active)
62 | COc1cc(OC)cc(C(=O)NCC(=O)N2CCCCCCC2)c1 | 33.6% (active)
63 | C/C(=N/Nc1nc(-c2ccccc2)c(CC(=O)O)s1)c1ccccc1 | -8.33%

Row | SMILES | inhibition
64 | CC(C)c1ccc(/C=C/C(=O)NCCCN2CCOCC2)cc1 | -4.54%
65 | CCN(CC(=O)Nc1ccccc1C(=O)NC1CC1)Cc1cccs1 | 0.568%
66 | CCOc1ccc(S(=O)(=O)N2CCC(C(=O)OCc3ccc(OC)cc3)CC2)cc1 | 5.17%
67 | O=C(COC(=O)/C=C/c1ccc(OC(F)F)cc1)NC1CCCCC1 | -18.9%
68 | Cc1c(NC(=S)Nc2ccccc2)c(=O)n(-c2ccccc2)n1C | -10.1%
69 | CCCCn1c(N)c(N(CCOC)C(=O)c2cccc(OCc3ccccc3)c2)c(=O)[nH]c1=O | -3.21%
70 | Cc1ccc(C)c(S(=O)(=O)Nc2cccc(-n3cnnn3)c2)c1 | 4.04%
71 | O=C(CSc1nnc(COc2ccc(Cl)cc2)n1Cc1ccco1)N1CCNC1=O | 0.458%
72 | CCCCN(CCCC)CC(O)Cn1c2ccccc2c(=O)c2ccccc21 (stereo unspecified) | 0.545%
73 | Cc1c(NC(=O)C(C)Oc2cccc(Cl)c2)c(=O)n(-c2ccccc2)n1C (stereo unspecified) | -1.16%
74 | COc1ccc(CN2CCN(Cc3ccc(OC)c(OC)c3OC)CC2)cc1 | -16%
75 | COc1ccccc1CN1CCN(Cc2cc(OC)c(OC)cc2OC)CC1 | -0.792%
76 | CCOCCCNCc1ccc(OCc2ccc(F)cc2)c(OC)c1 | 2.04%
77 | Cc1ccc(CC(=O)N(C)CC(=O)N(CC(C)C)c2c(N)n(CC(C)C)c(=O)[nH]c2=O)cc1C | 15%
78 | O=C(Nc1ccccc1)C1CC(=O)n2c(nc3ccccc32)N1 (stereo unspecified) | 33.6% (active)
79 | O=C(CN1CCN(c2ccc(O)cc2)CC1)Nc1cc(S(=O)(=O)N2CCOCC2)ccc1Cl | -10.8%
80 | COc1cc(OC)c(N2CC(C(=O)Nc3cc(Cl)ccc3N3CCOCC3)CC2=O)cc1Cl (stereo unspecified) | -13.1%
81 | CC1Cc2ccccc2N1S(=O)(=O)c1cccc(C(=O)NCC(c2ccco2)N2CCCC2)c1 (stereo unspecified) | -15%

From PubChem BioAssay AID485344 (National Center for Advancing Translational Sciences (NCATS), 2010)
